GPT2 inh = Primary qHTS assay for inhibitors of Glutamate pyruvate transaminase 2 (GPT2); Alanine aminotransferase 2 (Homo sapiens), Q8TD30; Recombinant GPT2, coupled pyruvate oxidase/HRP Amplex Red fluorescence; Potency, µM (series often up to 57.7 µM), usual class: inhibitors; 100,000 tested, 0.25% active; AID 1671188, 2021; also: nearly all actives have a fitted effect of over 60% in size
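Fluorescence of coupled pyruvate oxidase/HRP/Amplex Red system (50uM Amplex, 30 min, dark) reports pyruvate formed by GPT2. Enzyme reaction: 10ng/uL GPT2, 2mM L-alanine, 250uM a-KG, 30 min room temperature, pH 7.5; 50uM AOA control.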
hNpr1 antagonist = Natriuretic polypeptide receptor (hNpr1) antagonism - Primary qHTS | Atrial natriuretic peptide receptor 1 (Homo sapiens), P16066 | Potency, µM (doses to about 46.3 µM), hits mostly inhibitors | 76,000 tested, 1.6% active | HEK293 hNpr1 GloSensor cGMP, ANP-stimulated luminescence; calls by dose curve; also: nearly all actives have a fitted effect of over 60% in size
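Compound pre-incubated 30 min at room temperature on GloSensor-loaded HEK293 cells stably carrying hNpr1 and the pGS-40F cGMP biosensor. Stimulation uses hNppA at 0.1 nM final; luminescence is taken at baseline and 20 min post-agonist.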
HEK cytotox = Cytotoxic Profiling in HEK 293 Cell Line of Diverse Libraries Using Quantitative High-Throughput Screening. HEK 293 viability, ATP luminescence (CellTiter-Glo), 48-72 h. Potency, µM (series often up to 115 µM), actives largely listed as inhibitors. 94,000 tested, 6.6% active; also: nearly all actives have a fitted effect of over 60% in size
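CellTiter-Glo luminescence (cellular ATP) was read after 48 or 72 hr of compound exposure at 37 degree Celsius. Cells were HEK 293 plated at 250 cells/well.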
FLuc inh = Firefly luciferase inhibition profiling of diverse chemical library using quantitative high-throughput screening; purified P. pyralis luciferase, luminescence, biochemical; 76,000 tested, 2.5% active; Potency, µM (top dose mostly 115 µM), hits mostly inhibitors; Luciferin 4-monooxygenase (Photinus pyralis), P08659; also: nearly all actives have a fitted effect of over 65% in size
Target sequence (P08659 whole entry, looked up): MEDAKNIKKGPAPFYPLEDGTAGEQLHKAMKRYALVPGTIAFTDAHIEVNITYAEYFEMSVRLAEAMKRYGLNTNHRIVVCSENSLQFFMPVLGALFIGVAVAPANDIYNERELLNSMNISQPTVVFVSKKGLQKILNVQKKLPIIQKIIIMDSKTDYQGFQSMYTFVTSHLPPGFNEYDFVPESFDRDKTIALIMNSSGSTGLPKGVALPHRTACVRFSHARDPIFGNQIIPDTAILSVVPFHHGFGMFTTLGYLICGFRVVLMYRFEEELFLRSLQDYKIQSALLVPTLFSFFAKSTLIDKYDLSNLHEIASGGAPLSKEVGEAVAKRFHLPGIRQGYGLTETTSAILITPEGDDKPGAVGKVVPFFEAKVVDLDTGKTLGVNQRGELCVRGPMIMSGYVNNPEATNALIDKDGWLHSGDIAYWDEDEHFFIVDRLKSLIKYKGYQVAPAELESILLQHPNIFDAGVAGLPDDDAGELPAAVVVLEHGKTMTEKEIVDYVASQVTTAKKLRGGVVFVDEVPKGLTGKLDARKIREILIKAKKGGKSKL
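Purified 10nM P. pyralis luciferase with 10uM D-luciferin and 10uM ATP in 50mM Tris acetate pH 7.5, 10mM Mg acetate, 0.01% Tween-20, 0.05% BSA. qHTS titration; luminescence read by CCD imager.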
3T3 cytotox = Cytotoxic Profiling in NIH 3T3 Cell Line of Diverse Libraries Using Quantitative High-Throughput Screening; Potency, µM (doses to about 96.7 µM), hits mostly inhibitors; NIH 3T3 viability, CellTiter-Glo ATP luminescence, 48-72 h; 94,000 tested, 4.3% active; also: nearly all actives have a fitted effect of over 55% in size
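Mouse fibroblast NIH 3T3 cells, 400 per well, received compound via pintool and were incubated for 48 or 72 hr prior to CellTiter-Glo ATP luminescence measurement.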
Npr1 antag conf = Natriuretic polypeptide receptor (hNpr1) antagonism - Confirmation | shares compounds with hNpr1 antagonist | HEK293 hNpr1 cGMP GloSensor luminescence, ANP-stimulated | Potency, µM (titrated, usually from 57.6 µM), actives largely listed as inhibitors | 1,400 tested, 76% active | AID 1347044, 2019; calls by dose curve; also: nearly all actives have a fitted effect of over 70% in size
NPR2 antag = Natriuretic polypeptide receptor (hNpr2) antagonism - Subtype selectivity assay; shares compounds with hNpr1 antagonist; HEK293 hNpr2 GloSensor cGMP luminescence, CNP-stimulated; Potency, µM (doses to about 57.6 µM), most hits filed as inhibitors; 1,400 tested, 67% active; AID 1347046, 2019; calls by dose curve; also: nearly all actives have a fitted effect of over 70% in size
FLuc counter = Natriuretic polypeptide receptor (hNpr1) antagonism - Confirmation firefly luciferase (FLuc) inhibition counterscreen | 1,400 tested, 0.7% active | shares compounds with hNpr1 antagonist | Potency, µM (doses to about 57.6 µM), usual class: inhibitors | AID 1347047, 2019 | purified FLuc enzyme, luminescence, Km substrate
GloSensor ctrl = Natriuretic polypeptide receptor (hNpr1) antagonism - Counterscreen GloSensor control cell line; shares compounds with hNpr1 antagonist; HEK293 GloSensor cGMP, SNP-stimulated, luminescence; Potency, µM (series often up to 57.6 µM), actives largely listed as inhibitors; 1,400 tested, 69% active; AID 1347051, 2019; calls by dose curve; also: nearly all actives have a fitted effect of over 70% in size
Of the large screens only hits and unclear results are named; the others gave an inactive call (follow-up assays come after a bar, where shown). Hits are enriched below; roughly 10% of the tested compounds scored in any of these assays. Unless noted, calls follow the shape of the dose curve; as a rule, active = well fitted curve in the direction sought with a large enough effect; inconclusive = small, poorly fitted or top-dose-only effect, or another doubt; inactive = no such curve, though single readings can be large; an effect the other way counts as inactive or inconclusive.

COC(=O)C1=C(C)N=C2SC=C(CC(=O)N(C)Cc3ccco3)N2C1c1ccc(Cl)cc1 (stereo unspecified)	HEK cytotox inconclusive
COC(=O)c1cccc(NC(=S)N[C@H]2CO[C@H]3[C@@H]2OC[C@H]3OC(=O)Nc2cccc3ccccc23)c1	hNpr1 antagonist inconclusive, HEK cytotox inconclusive, 3T3 cytotox inconclusive
Cc1cc(C)c(S(=O)(=O)N2CC(c3nc(-c4ccncc4)no3)C2)c(C)c1	hNpr1 antagonist 14.1µM, HEK cytotox 44.7µM, 3T3 cytotox inconclusive | Npr1 antag conf 24.3µM | NPR2 antag 21.7µM | FLuc counter inactive | GloSensor ctrl 21.7µM
O=c1c2nc(-c3ccc(Cl)cc3)ccc2ncn1Cc1ccccn1	HEK cytotox inconclusive, 3T3 cytotox inconclusive
O=C(Cc1c[nH]c2ncc(-c3ccccc3C(F)(F)F)cc12)NCc1cccnc1	hNpr1 antagonist 7.9µM, HEK cytotox inconclusive, 3T3 cytotox inconclusive | Npr1 antag conf 16µM | NPR2 antag 20µM | FLuc counter inactive | GloSensor ctrl 16µM
COc1cccc(S(=O)(=O)NCC2Cn3cccc3C(=O)N2C)c1 (stereo unspecified)	none
O=C(c1ccc(F)c(Cl)c1)N1CCN(c2cc(-c3ccccc3)[nH]n2)CC1	HEK cytotox inconclusive, 3T3 cytotox inconclusive
O=S(=O)(c1ccccc1)N1CCCC(c2nc(CCOCC3CCCC3)no2)C1 (stereo unspecified)	HEK cytotox inconclusive | Npr1 antag conf inconclusive | NPR2 antag inconclusive | FLuc counter inactive | GloSensor ctrl inconclusive
O=c1n(Cc2ccc(F)c(F)c2)nc(C2CCNCC2)n1Cc1ccccc1	none
CC(C)(Oc1nn(Cc2cccc(Cl)c2)c2ccccc12)C(=O)NCC[S+](C)(=O)[O-]	hNpr1 antagonist inconclusive, HEK cytotox inconclusive, 3T3 cytotox inconclusive
CC1=NS(=O)(=O)N(C)C=C1C(=O)OCc1noc(-c2ccccc2C)n1	hNpr1 antagonist 10µM, HEK cytotox inconclusive, 3T3 cytotox inconclusive | Npr1 antag conf 10.9µM | NPR2 antag 17.2µM | FLuc counter inactive | GloSensor ctrl 10.9µM
CC1=C[C@@H](CNC(=O)CCC(=O)O)[C@H](C(C)C)C[C@H]1Cc1nc2c(C)cccc2[nH]1	HEK cytotox inconclusive
Cc1ccc(CNC(=O)N2CCC(Oc3ccc(-c4noc(C)n4)cc3)C2)cc1 (stereo unspecified)	hNpr1 antagonist 20µM, HEK cytotox inconclusive, 3T3 cytotox inconclusive | Npr1 antag conf inconclusive | NPR2 antag inactive | FLuc counter inactive | GloSensor ctrl inactive
COCc1noc(-c2ccc(N(C)CC3CC(=O)N(C(C)(C)C)C3)nc2)n1 (stereo unspecified)	hNpr1 antagonist 11.2µM, HEK cytotox inconclusive, 3T3 cytotox inconclusive | Npr1 antag conf 24.3µM | NPR2 antag inconclusive | FLuc counter inactive | GloSensor ctrl 21.7µM
Cc1ccc(Cl)cc1NC(=O)c1cnc(-c2ccccc2)nc1-c1ccncc1	hNpr1 antagonist inconclusive, 3T3 cytotox inconclusive | Npr1 antag conf inconclusive | NPR2 antag inconclusive | FLuc counter inactive | GloSensor ctrl inactive
COCc1nc(-c2ccc(OC3CCN(Cc4ccc(C(F)(F)F)cc4)C3)cc2)no1 (stereo unspecified)	hNpr1 antagonist 7.94µM, HEK cytotox inconclusive, 3T3 cytotox inconclusive | Npr1 antag conf 8.62µM | NPR2 antag 10.9µM | FLuc counter inactive | GloSensor ctrl 7.69µM
Cc1cccc(C(=O)N2CCN(C(=O)c3nnn4c3COC(c3ccc(Cl)cc3)C4)CC2)c1 (stereo unspecified)	HEK cytotox inconclusive
N#Cc1ccc([S+](=O)([O-])N2CCC3(CC2)OCCN(CC2CC2)C3=O)cc1	hNpr1 antagonist 17.8µM, 3T3 cytotox inconclusive | Npr1 antag conf 31.4µM | NPR2 antag inconclusive | FLuc counter inactive | GloSensor ctrl 28µM
COc1cccc(N2CCN(c3nc(C(=O)NCc4ccccc4F)cs3)CC2)c1	GPT2 inh inconclusive, hNpr1 antagonist 13µM, HEK cytotox 45µM, 3T3 cytotox inconclusive | Npr1 antag conf 27µM | NPR2 antag inconclusive | FLuc counter inactive | GloSensor ctrl inconclusive
COc1ccc(CCNC(=O)c2nc3sccn3c2-c2ccc(F)cc2)cc1	none (no result: hNpr1 antagonist, FLuc inh)
CC(C)Oc1ccc(CN2C[C@@H](CO)[C@H](c3ccncc3)C2)cc1	hNpr1 antagonist 11µM, HEK cytotox 40µM | Npr1 antag conf inconclusive | NPR2 antag inconclusive | FLuc counter inactive | GloSensor ctrl 27µM
O=C(CCc1nc2ccccc2s1)N1CCC(Cc2noc(-c3ccc(F)cc3)n2)C1 (stereo unspecified)	hNpr1 antagonist 11µM, HEK cytotox 40µM, 3T3 cytotox inconclusive | Npr1 antag conf 22µM | NPR2 antag 22µM | FLuc counter inactive | GloSensor ctrl 22µM
Cc1nc(N2CCC(C(=O)Nc3ccc(F)c(Cl)c3)CC2)cc(C(F)(F)F)n1	hNpr1 antagonist 11µM, HEK cytotox 25µM, 3T3 cytotox inconclusive | Npr1 antag conf 22µM | NPR2 antag 22µM | FLuc counter inactive | GloSensor ctrl 22µM
Cc1ccc(S(=O)(=O)N2CCC(n3cnnc3-c3ccccc3)CC2)cc1C	HEK cytotox inconclusive, 3T3 cytotox inconclusive | Npr1 antag conf inconclusive | NPR2 antag inconclusive | FLuc counter inactive | GloSensor ctrl inactive
O=C(CNC(=O)c1cccc(-c2ccsc2)c1)NCc1ccc(Cl)cc1	none (no result: hNpr1 antagonist, FLuc inh)
CCN1c2cc(C(=O)NC3CCCCCC3)ccc2C(=O)N2CCCCCC21 (stereo unspecified)	HEK cytotox inconclusive, 3T3 cytotox inconclusive
CCOC(=O)C1=C(C)N=C2SC=C(CC(=O)N3CCC(C)CC3)N2C1c1cccc(OC)c1 (stereo unspecified)	HEK cytotox inconclusive, 3T3 cytotox inconclusive
COc1ccc(CCC(=O)N2CCCCCC2c2nc(-c3cccnc3)no2)cc1 (stereo unspecified)	3T3 cytotox inconclusive (no result: hNpr1 antagonist, FLuc inh)
Cc1nc(N2CCC(NC(=O)c3ccc4ccccc4n3)CC2)cc(C(F)(F)F)n1	hNpr1 antagonist 10µM, HEK cytotox 44.7µM, 3T3 cytotox inconclusive | Npr1 antag conf 13.7µM | NPR2 antag 13.7µM | FLuc counter inactive | GloSensor ctrl 12.2µM
COc1ccccc1Nc1ccnc(N2CCC(NC(=O)C(C)(C)C)CC2)n1	HEK cytotox inconclusive, 3T3 cytotox inconclusive (no result: hNpr1 antagonist, FLuc inh)
